The results in this text go back to PMC7819943, “Rice protein-binding microarrays: a tool to detect cis-acting elements near promoter regions in rice”.

Over roughly 39,000 sequences, “fluorescence intensity (a.u.)” has its median near 4,300; the highest 2% begin near 39,000. Many of the other results were omitted from the sample, so the highest values are more common in it than they were.

This assay addresses T1, OsSMF1 (Oryza sativa, UniProt Q6ZLB0 1-436).
T1 sequence: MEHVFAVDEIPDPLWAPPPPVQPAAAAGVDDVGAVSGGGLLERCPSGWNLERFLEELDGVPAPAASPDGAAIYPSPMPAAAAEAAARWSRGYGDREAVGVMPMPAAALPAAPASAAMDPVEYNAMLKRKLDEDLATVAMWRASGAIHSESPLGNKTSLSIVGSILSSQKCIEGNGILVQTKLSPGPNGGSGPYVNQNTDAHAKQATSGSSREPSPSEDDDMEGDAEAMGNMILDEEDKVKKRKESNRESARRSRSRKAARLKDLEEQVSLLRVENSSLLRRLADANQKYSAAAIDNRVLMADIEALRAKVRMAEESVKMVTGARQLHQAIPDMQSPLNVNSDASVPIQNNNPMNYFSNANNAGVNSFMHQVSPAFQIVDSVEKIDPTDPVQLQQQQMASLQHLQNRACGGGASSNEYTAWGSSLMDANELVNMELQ
Briefly: protein-binding microarray (RPBM); PBS, 2% BSA, 51.3 ng/ul salmon testes DNA, 50 uM zinc acetate, 200 nM TF, 25 C, 1 h; high values mean tight binding. As to conditions: protein: recombinant; tags: N-terminal polyhistidine and DsRed monomer fusion (pET32a); chain copies: 2; label: CyDye5-dUTP incorporated in the synthesized complementary strand; 3' TTTTT single-stranded linker to array surface; dsDNA, one strand shown. Put shortly:
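An Axon 4000B scanner gave the binding signal as per-feature fluorescence intensity in arbitrary units. This followed washing of a custom Agilent array that had been incubated for 1 h at 25 °C with 200 nM protein in PBS, 2% BSA, salmon testes DNA and 50 µM zinc acetate. The proteins were transcription factors fused at the N-terminus to polyhistidine and DsRed, expressed in E. coli BL21-CodonPlus and purified on Ni–NTA.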
Consider “GATTGGTAGTATTTAGTTGTGTATAATGTATTATTAGGTTCGGAGTCACCTAGTGCAG”, for which the binding signal was 3720 fluorescence intensity (a.u.).

Take “TGTTCATCCAAGGAGATTATCAGGTTGTTTGTATATATAACGGAGTCACCTAGTGCAG”: the binding signal was 26400 fluorescence intensity (a.u.).

For “AAATTCGTTCTACAACTAAACAGGTTGCTTCAGAGTGCAACGGAGTCACCTAGTGCAG”, the binding signal was 30800 fluorescence intensity (a.u.).

Regarding “GATTCGAGATTCAGGTAGGTTGTATAGTTCACGGGAGCAACGGAGTCACCTAGTGCAG”, the binding signal is 64500 fluorescence intensity (a.u.).

Consider “AATATAGTGTTGTTTGGTACTATATCGAGTTGGATTAGTTCGGAGTCACCTAGTGCAG”, for which the binding signal was 3190 fluorescence intensity (a.u.).

Take “TTGGTAGGTTCGACCTACTAGATTGTTGTTGATAATATAACGGAGTCACCTAGTGCAG”: the binding signal is 51700 fluorescence intensity (a.u.).

Consider “TGCTATGCATACGACTCAGCTGTCCGACTCATGTATGAATCGGAGTCACCTAGTGCAG”, for which the binding signal is 3720 fluorescence intensity (a.u.).

For the sequence “CGCGGCACGGGGAGACGACACGTCGGATGGTTGGCAGGAGCGGAGTCACCTAGTGCAG”, the binding signal was 16400 fluorescence intensity (a.u.).

On to “TTCTTCCTATATAAGCACAACACACGTCCTTACTTGTGTGCGGAGTCACCTAGTGCAG”, for which the binding signal is 5410 fluorescence intensity (a.u.).

Regarding “GGCGTTCTGCCGCCTGGCGCCGCTCGTCACGTACGAGGACCGGAGTCACCTAGTGCAG”, the binding signal was 3350 fluorescence intensity (a.u.).

Turning to “TCTGTAGTAGTCATCATCACCTAGGTGCCTACCCTTTTGACGGAGTCACCTAGTGCAG”, the binding signal is 3280 fluorescence intensity (a.u.).

For “CTGGGAAATAGTGCTGCAGAGTCACTAGTTAGATCGAAATCGGAGTCACCTAGTGCAG”, the binding signal is 3980 fluorescence intensity (a.u.).

Turning to “ACTACAAATAGATCGAACAGAAACAGAGCATCACGACGACCGGAGTCACCTAGTGCAG”, the binding signal was 40300 fluorescence intensity (a.u.).

As to “TGTGAGCACGGATCGACGATGAAAACAGACGAAGAACATTCGGAGTCACCTAGTGCAG”, the binding signal is 27400 fluorescence intensity (a.u.).

Consider “TCTCAACCCTCAGGTAATCTACTGCTGCGCGTGGTGAATCCGGAGTCACCTAGTGCAG”, for which the binding signal is 4080 fluorescence intensity (a.u.).

On to “AAAGTCCGCTCGTGTTATTGGTAATTGAACTACTAAGCTACGGAGTCACCTAGTGCAG”, for which the binding signal is 41300 fluorescence intensity (a.u.).

Take “ATACTAATAGTATAGTAAGCAACTATTGTATGAATTGGCTCGGAGTCACCTAGTGCAG”: the binding signal is 3740 fluorescence intensity (a.u.).

Consider “CTACTAATAAGGCGTGTTATTATTGGTCATCAATGGCGTCCGGAGTCACCTAGTGCAG”, for which the binding signal is 3300 fluorescence intensity (a.u.).

With “GGATCCGGGCATCTGGCTGCCCCGCCGCCACTCCGCCTAGCGGAGTCACCTAGTGCAG”, the binding signal is 3330 fluorescence intensity (a.u.).

On to “ATTGGTATGGTATATTCATACCATAACATAAGAACAATAACGGAGTCACCTAGTGCAG”, for which the binding signal was 21200 fluorescence intensity (a.u.).

With “TTGGATGTTTGCCGTGGACAAGTGCTAACTGTCAAAACCCCGGAGTCACCTAGTGCAG”, the binding signal is 34900 fluorescence intensity (a.u.).

“GTGTGAAAAGATGCTGGCCCAATTAATTTGCGCGCGTCATCGGAGTCACCTAGTGCAG”: the binding signal is 48700 fluorescence intensity (a.u.).

With “CTTGTGGCCCATTAATGGCTCGCGTCGGCCTAATTTTGTGCGGAGTCACCTAGTGCAG”, the binding signal is 4450 fluorescence intensity (a.u.).

“TTGAAACTGTGCATGCGCATCACCTTCATGCCCAAAATTTCGGAGTCACCTAGTGCAG”: the binding signal is 3160 fluorescence intensity (a.u.).

For “AACGTCGGTTCCCAAACATTTGTTTTCCTTACCAATCGGGCGGAGTCACCTAGTGCAG”, the binding signal was 3490 fluorescence intensity (a.u.).

As for “ACCAGTCCCAAATCAAACAGTCCTACTAGTTGCATTTTGTCGGAGTCACCTAGTGCAG”, the binding signal is 47200 fluorescence intensity (a.u.).

For the sequence “TATCATTTGTCAAACACACCCATATCCCATTTGCCAATCACGGAGTCACCTAGTGCAG”, the binding signal is 3890 fluorescence intensity (a.u.).

Turning to “TCAATCATGAGGACATGGTAATATATTGCTTGTGTTGCTTCGGAGTCACCTAGTGCAG”, the binding signal was 3550 fluorescence intensity (a.u.).

As to “AATTATAAAATCCAGAAAATAAACTAAGAACTGAAAACTACGGAGTCACCTAGTGCAG”, the binding signal was 5060 fluorescence intensity (a.u.).

As to “GTGTGAAACTCATACAAATATAAAATTACTGAACTACCGTCGGAGTCACCTAGTGCAG”, the binding signal is 49600 fluorescence intensity (a.u.).

For the sequence “ACAAATACTGATACATATACCTATACGTATGCGTCACCGTCGGAGTCACCTAGTGCAG”, the binding signal was 8380 fluorescence intensity (a.u.).

Turning to “TCAGGATGACTCGAAGTCGAATCCGCGTAATACGCTGGCGCGGAGTCACCTAGTGCAG”, the binding signal is 3370 fluorescence intensity (a.u.).

With “CCATCACCTCGTCGTCCCCGTCACCGCGCCTCTCCCGCTGCGGAGTCACCTAGTGCAG”, the binding signal is 3780 fluorescence intensity (a.u.).

Turning to “TTGAATGGTGATGTAACTTGCATGGTTCTACACTTGATGACGGAGTCACCTAGTGCAG”, the binding signal is 3610 fluorescence intensity (a.u.).

“TAATTCCAAGCTTGTTTCACCGACCTGCCAAACTCGATTGCGGAGTCACCTAGTGCAG”: the binding signal was 3270 fluorescence intensity (a.u.).

“CTCCGATGGAAGCCACGTCCTGTCCAATTCCCAAACTAACCGGAGTCACCTAGTGCAG”: the binding signal is 4220 fluorescence intensity (a.u.).

With “GGGCAGCGCTAACCCAAAGCTCCTGCGATTCCAAACCGACCGGAGTCACCTAGTGCAG”, the binding signal was 64800 fluorescence intensity (a.u.).

Consider “AAGGTGATAGGGTCTCAAGTACGTCATTATGAATGTAAATCGGAGTCACCTAGTGCAG”, for which the binding signal was 3910 fluorescence intensity (a.u.).

With “TTGGACAAATCATTTGGCAAAATTTCAAAGTTTTGAATCTCGGAGTCACCTAGTGCAG”, the binding signal is 28600 fluorescence intensity (a.u.).

Turning to “TTTGTACTCATTTTATTACAACATGAACAAACCCTTCTTTCGGAGTCACCTAGTGCAG”, the binding signal was 3500 fluorescence intensity (a.u.).

In the case of “CATGCAGTCAATAGTGTGACTGTAACTTAAACGGTCACACCGGAGTCACCTAGTGCAG”, the binding signal is 3750 fluorescence intensity (a.u.).

On to “CAAGTCCAAGAGCACCATAAGCTAGTGACACATAGAGCCCCGGAGTCACCTAGTGCAG”, for which the binding signal was 4140 fluorescence intensity (a.u.).
